Screens (PubChem)
HSF-1 act – increases HSF-1 driven luciferase reporter signal; NIH3T3-HGL HSF-1 luciferase reporter, MG132, 8 h; 100% = twice DMSO control signal; activation, % at 9 µM; 1.7% of 300,000 active;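 active = mean replicate activation of at least 50% with a set share of replicates each reaching 50%; inconclusive = only one of those two conditions met; inactive = mean below 50% and too few replicates reaching it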
ARNT TACC3 PPI – ARNT/TACC3 interaction disruption. Q9Y6A5. AlphaScreen His-ARNT PAS-B/GST-TACC3 binding, luminescence; TACC3 fragment carries E629A point mutation. inhibition, % at 9.99 µM. 0.66% of 390,000 active. AID 623870;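 active = mean inhibition of replicates at least 50% and at least half of replicates each reaching 50%; inconclusive = half or more replicates reach 50% but mean below 50%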
HSF1 inh – HSF1 inhibition | activity change, negative = inhibition, % at 7.5 µM (by protocol) | AID 2098 | 0.77% of 300,000 active | NIH3T3-HGL HSE-luciferase, MG132-induced, luminescence 8 h; stronger effect = lower value;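 active = more than half of replicate wells show activity change below -50%, luminescence cut by over half; inconclusive = some wells, but at most half, below -50%; inactive = no replicate well below -50%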;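 note: luciferase reports HSF-1 transcriptional activity via heat shock element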
HIF activator – HIF pathway transcriptional activation; 0.32% of 300,000 active; AID 1910; U2OS HRE-luciferase reporter, luminescence; normalized: DMSO 0%, desferrioxamine 100%; activation, % at 7.5 µM (by protocol);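 active = mean activation of at least 10% of the iron chelator positive control signal, with at least half of replicates also reaching 10%; inconclusive = mean and replicate majority disagree about reaching 10%; inactive = mean and most replicates under 10%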
HSP90 refold inh – inhibitors of HSP90 luciferase refolding in rabbit reticulocyte lysate | inhibition, % at 5.6 µM | AID 1789 | luciferase refolding luminescence, 3 h | 0.91% of 290,000 active;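 active = inhibition above the screen-wide mean plus 3 SD, computed separately per campaign, cut at about 16% in these data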;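 note: inhibitors lower the luminescence because luciferase stays unfolded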
Of the large screens only hits and unclear results are named; the others gave an inactive call. Hits are enriched below; roughly 3.1% of the tested compounds scored in any of these assays.

COc1ccccc1OCc1nnc(SCC(=O)NCc2ccco2)n1-c1ccccc1	HIF activator 422.7
COc1ccc(C(=O)c2c(C(F)(F)F)oc3c2C(=O)c2ccccc2C3=O)cc1	HSF1 inh -93.6
CCCNC(=O)N(C)C[C@H]1Oc2cc(C#CC(C)C)ccc2S(=O)(=O)N([C@@H](C)CO)C[C@@H]1C	none (no result: HSF-1 act, HSF1 inh, HIF activator, HSP90 refold inh)
CC(NC(=O)c1cc(-c2ccccc2)nc2ccccc12)C1CCCO1 (stereo not given)	HSF-1 act 52.1 (no result: ARNT TACC3 PPI)
O=C(N/N=C/c1cn(-c2ccccc2)nc1-c1ccccc1)c1ccco1	none
COc1ccc(NC(=O)Nc2ccc3c(c2)C(=O)N([C@H](C)CO)C[C@@H](C)[C@H](CN(C)S(=O)(=O)c2cccs2)OCCCC[C@@H](C)O3)cc1	none (no result: HSF-1 act, HSF1 inh, HIF activator, HSP90 refold inh)
O=C(C[C@@H]1CC[C@@H]2[C@H](COC[C@H](O)CN2S(=O)(=O)c2ccccc2)O1)Nc1ccc(-c2ccccc2)cc1	none (no result: HSF-1 act, HSF1 inh, HIF activator, HSP90 refold inh)
COc1ccccc1CN1CC(C(=O)NCCN2CCNC2=O)CCC1=O (stereo not given)	HSF1 inh -72.7 (no result: ARNT TACC3 PPI)
C[C@H]1CN([C@@H](C)CO)C(=O)c2cc(C#CCN(C)C)cnc2O[C@H]1CN(C)Cc1cccc(C(=O)O)c1	none (no result: HSF-1 act, HSF1 inh, HIF activator, HSP90 refold inh)
CC(C)(C)C(=O)NC(=S)NNC(=O)c1sc2ccccc2c1Cl	HSF1 inh -68.8
COc1ccc(NC(=O)N(C)C[C@@H]2OCCCC[C@H](C)Oc3ccc(NC(=O)Nc4ccc(F)cc4)cc3C(=O)N([C@@H](C)CO)C[C@@H]2C)cc1	none (no result: HSF-1 act, HSF1 inh, HIF activator, HSP90 refold inh)
S=C1SCN(Cc2cccnc2)CN1Cc1cccnc1	HSF1 inh -86
Cc1ccc(S(=O)(=O)Nc2cccc3c2O[C@@H](CN(C)C(=O)NC2CCCCC2)[C@H](C)CN([C@H](C)CO)C3=O)cc1	none (no result: HSF-1 act, HSF1 inh, HIF activator, HSP90 refold inh)
C[C@@H]1CN([C@@H](C)CO)C(=O)Cc2cc(NC(=O)Cc3ccccc3)ccc2O[C@H]1CN(C)Cc1ccncc1	none (no result: HSF-1 act, HSF1 inh, HIF activator, HSP90 refold inh)
CCn1c(CN2CCN(c3ccc(Cl)cc3)CC2)nc2ccccc21	none (no result: HSF-1 act, HSF1 inh)
C/C(=N/NC(=O)c1cccs1)c1c(C)[nH]n(-c2nc3ccccc3s2)c1=O	ARNT TACC3 PPI 47
CNC(=O)C[C@H]1CC[C@H]2[C@H](COc3ccc(NC(=O)Nc4ccc(Cl)cc4)cc3C(=O)N2C)O1	none (no result: HSF-1 act, HSF1 inh, HIF activator, HSP90 refold inh)
CC(=O)N(C)C[C@H]1Oc2cc(-c3ccccc3C)ccc2S(=O)(=O)N([C@@H](C)CO)C[C@H]1C	none (no result: HSF-1 act, HSF1 inh, HIF activator, HSP90 refold inh)
CC(C)NC(=O)N(C)C[C@H]1Oc2ccc(NC(=O)Cc3ccccc3)cc2C(=O)N([C@@H](C)CO)C[C@H]1C	none (no result: HSF-1 act, HSF1 inh, HIF activator, HSP90 refold inh)
O=C(NCC1CCCO1)C(=O)N/N=C/c1ccc(O)c(Cl)c1 (stereo not given)	none
COc1ccc(C(NC(=O)c2ccc(=O)[nH]c2)C(=O)Nc2ccc(C(C)C)cc2)cc1 (stereo not given)	HSF1 inh -61.2
O=c1c2ccccc2sc2nc(C3CCCCC3)n(Cc3ccco3)c(=O)c12	HSF-1 act 85.6
CC1=C(O)C(=O)C(C2=C(O)C(=O)C(C)=C(O)C2=O)=C(O)C1=O	ARNT TACC3 PPI 66 (no result: HSF-1 act, HSF1 inh, HIF activator, HSP90 refold inh)
CCCCOc1ccc(S(=O)(=O)N2CCCCCC2)cc1	HSF-1 act 66.0 (no result: HIF activator)
COc1ccc(S(=O)(=O)N(C)C[C@H]2Oc3c(NS(=O)(=O)c4c(C)noc4C)cccc3C(=O)N([C@H](C)CO)C[C@H]2C)cc1	none (no result: HSF-1 act, HSF1 inh, HIF activator, HSP90 refold inh)
CN(CC(=O)Nc1ccc(OC(F)(F)F)cc1)C(=O)Cc1c(Cl)cccc1Cl	none
CCOc1cc([N+](=O)[O-])cc(/C=N/NC(=O)c2c(-c3ccccc3)noc2C)c1O	ARNT TACC3 PPI 56.7
CN1C=CC(=C2C(=O)c3ccccc3C2=O)C=C1	none (no result: ARNT TACC3 PPI)
COC(=O)CCCC1=CC2=CC(=O)C(C)(OC(=O)c3cccs3)C(=O)C2=CN1Cc1ccc2c(c1)OCO2 (stereo not given)	HIF activator 19 (no result: HSP90 refold inh)
Cc1nc(N2CCC(C)CC2)c2c(C)c(C(=O)Nc3cccc(C(F)(F)F)c3)sc2n1	HSF-1 act 59 (no result: ARNT TACC3 PPI)
CCC(NC(=S)NC1CCCCC1)c1ccccc1 (stereo not given)	HSF1 inh -86.8
C/C(=N\N=c1/sc2ccccc2n1C)c1ccc(N2CCOCC2)cc1	HSF-1 act 66.0
O=C1c2ccccc2C(=O)N1CCC(=O)N1CCCc2ccccc21	HSF-1 act 58.0
CCOc1cc([N+](=O)[O-])cc(/C=C2/NC(=O)N(Cc3ccccc3F)C2=O)c1O	HSF-1 act 135
COc1cc(/C=N/Nc2nc3ccccc3[nH]2)ccc1O	HSF-1 act 344
COc1ccc(C(=O)/C=C2\Sc3ccccc3N2C)cc1	HSF-1 act 56 (no result: ARNT TACC3 PPI)
O=C(Nc1nc2ccc(F)cc2s1)c1cccs1	HSF-1 act 79.5
Cc1cccc(OCC(=O)Nc2ccc3c(c2)nc(CCN2CCCCC2)n3C)c1	HSF-1 act 84.2
CO[C@H]1CN(C)C(=O)c2cc(NC(=O)c3ccccc3F)ccc2OC[C@H](C)N(C(=O)c2ccccc2F)C[C@H]1C	none (no result: HSF-1 act, HSF1 inh, HIF activator, HSP90 refold inh)
O=C1c2ccccc2C(=O)N1CCCCSc1nnnn1-c1ccccc1	HSF-1 act 53
CO[C@@H]1CN(C)C(=O)c2ccc(NS(=O)(=O)c3ccccc3)cc2OC[C@@H](C)N(Cc2ccccn2)C[C@H]1C	none (no result: HSF-1 act, HSF1 inh, HIF activator, HSP90 refold inh)
Cc1ccc(S(=O)(=O)N2CCN(CCNC(=O)C(=O)NCc3ccccc3)CC2)cc1	HSF1 inh -87
O=[N+]([O-])c1ccc(O)c(C=NNc2ccc(S(=O)(=O)O)cc2)c1	none (no result: HSF-1 act, HSF1 inh, HIF activator, HSP90 refold inh)
COC(=O)C1=C(C)NC2=C(C(=O)CC(C)(C)C2)C1c1cn(Cc2ccc(Br)cc2)nc1-c1ccccc1 (stereo not given)	HSF-1 act 74
Cc1ccc(-n2ncc(Br)c(Br)c2=O)cc1	HSF1 inh -85
CCS(=O)(=O)CCSc1nc2ccccc2s1	none
COc1ccc(-c2noc(N3CCC(C(=O)NCCCN4CC(C)CC(C)C4)CC3)n2)cc1 (stereo not given)	HSF1 inh -76.6
CC(=O)c1cccc(N(C(=O)c2ccccn2)C(C(=O)NC2CCCCC2)c2ccccc2)c1 (stereo not given)	HIF activator 39
CO[C@H]1CC[C@@H]2CCOc3ccc(C#N)cc3C(=O)N(C)C[C@@H](C)C(=O)N(C)C[C@@H]1O2	none (no result: HSF-1 act, HSF1 inh, HIF activator, HSP90 refold inh)
O=C1/C(=N\S(=O)(=O)c2cccs2)C([n+]2ccc(CCCc3ccccc3)cc2)=C([O-])c2ccccc21	none (no result: ARNT TACC3 PPI)
COCCCn1c(-c2ccco2)nc2ccccc2c1=O	HSF1 inh -68
C[C@H](CO)N1C[C@H](C)[C@H](CN(C)C(=O)Nc2ccccc2)Oc2ncc(C#Cc3ccc(C(F)(F)F)cc3)cc2C1=O	none (no result: HSF-1 act, HSF1 inh, HIF activator, HSP90 refold inh)
CCCNC(=O)C[C@H]1CC[C@H]2[C@H](COc3ccc(NC(=O)c4cccc(C(F)(F)F)c4)cc3C(=O)N2C)O1	none (no result: HSF-1 act, HSF1 inh, HIF activator, HSP90 refold inh)
OCC1(Cc2cccc(C(F)(F)F)c2)CCN(Cc2cc3ccccc3o2)CC1	HSF-1 act 89 (no result: ARNT TACC3 PPI)
COc1ccc(CN(C)C[C@H]2Oc3ccc(NC(=O)C4CC4)cc3CC(=O)N([C@H](C)CO)C[C@H]2C)cc1	none (no result: HSF-1 act, HSF1 inh, HIF activator, HSP90 refold inh)
Cc1ccc(S(=O)(=O)Nc2ccc3c(c2)C(=O)N([C@H](C)CO)C[C@H](C)[C@@H](CN(C)Cc2ccc(Cl)c(Cl)c2)OCCCC[C@H](C)O3)cc1	none (no result: HSF-1 act, HSF1 inh, HIF activator, HSP90 refold inh)
CCC(Sc1nc2n[nH]c(C)c2c(=N)n1-c1cccc(Cl)c1)C(=O)NCCOC (stereo not given)	none (no result: ARNT TACC3 PPI)
C[C@@H]1CN([C@H](C)CO)C(=O)c2cc(N(C)C)ccc2O[C@@H]1CN(C)S(=O)(=O)c1ccc(F)cc1	none (no result: HSF-1 act, HSF1 inh, HIF activator, HSP90 refold inh)
